Among the data in ChEMBL document CHEMBL4513216, “Probing the Open Global Health Chemical Diversity Library for Multistage-Active Starting Points for Next-Generation Antimalarials” (ACS Infect Dis, 2020) are INHIBITION values, retold here.

In all, about 69,000 compounds went through this assay and about 8,600 (12%) showed an effect of 50% or more. This is one part of a sample in which strong results are shown more often than they occur.

The test system of this assay is Plasmodium berghei. Kind of assay: Screen against P. berghei liver stage (PbLuc), transformed with Luciferase, at 10uM. Format: functional, HepG2. As to conditions: tested at 10 uM.
Consider `CC(=O)N1CC2(CCCN(Cc3ccc(Cl)cc3)C2)Cc2ccccc21` (configuration not stated), for which the INHIBITION is 49.1%.

Regarding `CNC(=O)COC1COC2(CCN(c3ccc(C)nn3)CC2)C1` (configuration not stated), the INHIBITION is listed as 54.1%.

For the molecule `CC(CNCc1ccc2c(c1)n(C)c(=O)n2C)Oc1ccccn1` (configuration not stated), the INHIBITION is -8.51%.

Take `COCCC(=O)N1CCCC(c2nc(O)cc(-c3ccncc3)n2)C1` (configuration not stated): the INHIBITION is reported as 28%.

Consider `Cn1cc(CN2CCC(c3[nH]ncc3S(C)(=O)=O)C2)cn1` (configuration not stated), for which the INHIBITION was 8.53%.

With `C=C(Cl)CN1CCC(C(=O)c2cc(F)ccc2F)CC1`, the INHIBITION was 17.8%.

For `O=C(c1ccco1)N1C[C@H]2CN(Cc3cccc(F)c3)C(=O)[C@H]2C1`, the INHIBITION is 1.94%.

Regarding `COc1nc2c(cc1C(=O)NCc1noc(Cc3cccs3)n1)CCC2`, the INHIBITION was determined as 24.7%.

On to `Cc1cc(CN2CCN(C(C)C)C(CCO)C2)[nH]n1` (configuration not stated), for which the INHIBITION was 15.5%.

With `O=C(Cc1ccccc1)NCCNC(=O)c1scnc1Cl`, the INHIBITION is recorded as 46.2%.

In the case of `CC(Cc1ccco1)NC(=O)Nc1cnn(CC(N)=O)c1` (configuration not stated), the INHIBITION is 0.0932%.

As to `CC(C)n1nc(CN(C)C)c2c1CN(C(=O)CC1CC1)CC2`, the INHIBITION came to 61.5%.

As for `O=C(NC1CCCc2c1[nH]c1ccc(F)cc21)c1n[nH]c2c1CCCC2` (configuration not stated), the INHIBITION was -8.99%.

In the case of `O=C(NCc1cccnc1)[C@@H]1C[C@H]2[C@H](CCN2c2ncccn2)O1`, the INHIBITION is 73%.

On to `Cc1nonc1CN(C)Cc1cnn(-c2ccc(Cl)cc2)c1`, for which the INHIBITION amounted to -8.58%.

Take `CN1CCCC1c1ccnc2nccn12` (configuration not stated): the INHIBITION amounted to 19.9%.

Regarding `COc1cc2c(cc1CNC(=O)Cc1cc(C)on1)OC(C)C2` (configuration not stated), the INHIBITION is given as 47.4%.

`O=C(C1CC1)N1CCC2(CCCN2Cc2ccc(F)cc2)CC1`: the INHIBITION was found to be 13.7%.

As to `O=C(Cc1ccccc1F)N1C[C@@H]2COC[C@]2(COc2cccnc2)C1`, the INHIBITION is 39.2%.

As to `CNc1nc(N2CCN(Cc3ccsc3)C(CCO)C2)nc2c1CCC2` (configuration not stated), the INHIBITION is 53.8%.

Regarding `COc1ccc(NC(=O)NCC(O)c2ccccc2F)c(OC)c1` (configuration not stated), the INHIBITION was found to be 3.15%.

For `COc1ccc(NC(=O)c2ccc(CN3CC[C@H](O)C3)cc2)c(OC)n1`, the INHIBITION is 26.7%.

As to `COc1c(CNCc2cccc(CN(C)C)c2)c(C)nn1C`, the INHIBITION stood at 35.3%.

Take `CCOC(=O)c1cnn(-c2cc(Oc3cccc(C)c3)ncn2)c1N`: the INHIBITION was found to be 51.6%.

In the case of `O=S(=O)(N1CCOCC1)N1CCC(Oc2cnccn2)CC1`, the INHIBITION is given as 32.8%.

Take `Cc1cc(C(F)(F)F)cc(N2C[C@@H](CN3CCOCC3)[C@@H](CO)C2)n1`: the INHIBITION turned out to be 53.2%.

`CN(C(=O)C1CCC1)C1CCN(c2ccccc2Cl)C1=O` (configuration not stated): the INHIBITION is on record as 1.74%.

Consider `Cc1nn(-c2ccccc2)cc1C(=O)N1CCCC(n2ccnc2)C1` (configuration not stated), for which the INHIBITION is reported as -3.2%.

Take `Cc1cccc(CNC(=O)CC2CCN(Cc3ccccn3)CC2)n1`: the INHIBITION is on record as 18.3%.

Turning to `Cc1cccc(=O)n1CCCNc1nc(N(C)C)nc2c1CCNCC2`, the INHIBITION came out at 7.93%.

Turning to `N#Cc1cccc(CN2CC[C@@H]3CO[C@@H](CN4CCCC4)[C@@H]3C2)c1`, the INHIBITION was 23.3%.

Regarding `CNCC1CCC(c2cc(CN(C)S(=O)(=O)N(C)C)n(C)n2)CC1` (configuration not stated), the INHIBITION worked out at 44.3%.

As for `Cn1c(C2CC2)nc2c1CCN(Cc1nc3ccccc3s1)C2`, the INHIBITION worked out at 43.5%.

For `Cc1ccc(C(=O)N2CCC3(CC2)CCN(Cc2ccccn2)C3=O)o1`, the INHIBITION is 52.2%.

Turning to `Cn1cc(CC(=O)N2CCCC(n3cncn3)C2)cn1` (configuration not stated), the INHIBITION stood at 17.4%.

Take `Cc1cc(C)c(CNC(=O)NCc2ccncc2)c(=O)[nH]1`: the INHIBITION is reported as 37.9%.

Consider `NCC(=O)N1CCCC1c1n[nH]cc1-c1ccccc1F` (configuration not stated), for which the INHIBITION was found to be 10.9%.

With `CCNC(=O)c1ccc2c(c1)nc1n2CCN(C(C)C)C1`, the INHIBITION is reported as -17.2%.

Turning to `CSC(C)C(=O)N(C)CC(=O)Nc1ccc(Br)cn1` (configuration not stated), the INHIBITION is recorded as -17.6%.

On to `Cc1nnc(N2CCCC3(CN(Cc4nccs4)CCO3)C2)o1` (configuration not stated), for which the INHIBITION came out at 8.67%.

Take `O=S(=O)(CCNC1CCc2ncnn2C1)c1ccc(Cl)cc1` (configuration not stated): the INHIBITION turned out to be 21.5%.

For `CN(C)CC1CN(CCOc2cccc(C#N)c2)CCO1` (configuration not stated), the INHIBITION is 41.4%.

Consider `CCCN1CCC(N2CCC(Cn3cc(C4CC4)nn3)CC2)CC1`, for which the INHIBITION turned out to be 52.2%.

As to `C1CCN(c2nc(N3CCOCC3)nc3[nH]nnc23)CC1`, the INHIBITION is reported as 36.7%.

Regarding `Cc1nc2cc(CNC(=O)C3CC(=O)N(C4CCCC4)C3)ccc2n1C` (configuration not stated), the INHIBITION came out at 53.7%.

For `Cc1nc(C)n(C2CCCN(C(=O)CCc3cn(C)nc3C)C2)n1` (configuration not stated), the INHIBITION worked out at 21.5%.

As to `Cc1nc(C)n(CC2CN(Cc3cccc4ccccc34)CCO2)n1` (configuration not stated), the INHIBITION is given as 37.4%.

As to `O=c1cc(Cn2cncn2)nc2n1CCCN(Cc1ccoc1)C2`, the INHIBITION is on record as 20.5%.

In the case of `CCc1nc2ccccc2c(=O)n1CC1(O)CCN(CC(=O)OC)CC1`, the INHIBITION was found to be 13.5%.

Regarding `OCCO[C@H]1C[C@@H](O)C12CCN(Cc1nc(C(F)(F)F)no1)CC2`, the INHIBITION was -17.8%.

Consider `CCN(Cc1cc(Cl)ccc1OC)Cc1cc(C)nn1C`, for which the INHIBITION came to 57.9%.

On to `CC1CCN(CC(O)CNc2ccccn2)CC1` (configuration not stated), for which the INHIBITION is given as 1.62%.

In the case of `O=C(c1ccnc(C2CCNCC2)c1)N1CCCOCC1`, the INHIBITION was 42.6%.

`CS(=O)(=O)NC1CCCN(C(=O)Nc2cccnc2)C1` (configuration not stated): the INHIBITION is 37.3%.

As for `Cn1cc(CN2CCc3c(nnn3C)C2COCc2ccccc2)cn1` (configuration not stated), the INHIBITION worked out at -90.3%.

For `COCCN(C)C[C@H]1C[C@H](CO)CN(C(=O)c2ccc(=O)n(C)c2)C1`, the INHIBITION amounted to 50.7%.

For `CC[C@H](Nc1nc(C(C)C)nc2c1cnn2C)c1ccccc1`, the INHIBITION is on record as 53.6%.
